“And” between values parts separate entries of the source, which are not always exact repeats. Identical values can stand only once. This is part of a sample that, as a whole, favours compounds with a hit. Of some 83,000 tested, about 20% had one in any assay.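 Plates (96-well) were seeded with cells, treated with compound at one concentration, and incubated for 48 hours before percent growth was determined.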 The source made the active and inactive calls. The calls were made as follows: active = growth percent below 10; inactive = the rest.
Test system: MDA-MB-468 breast
Test: NCI-60 one-dose screen, 48 h (100 = growth as untreated, 0 = no growth, -100 = all killed)
Conditions: 10 µM unless noted

| Compound | growth |
| --- | --- |
| O=C(/C=C(/C=C/c1cccc2[nH]ccc12)OB(F)F)/C=C/c1cccc2[nH]ccc12 | -57% (active) |
| CC(C)(C)c1cc(C[P+](c2ccc(Cl)cc2)(c2ccc(Cl)cc2)c2ccc(Cl)cc2)cc(C(C)(C)C)c1O | 6.75% (active) |
| COC1=C(C)C(=O)c2c(c(CCCl)c3n2CCC3O)C1=O (stereo not given) | 91.5% (inactive) |
| CS(=O)(=O)c1ccc(-c2cnc3ccc(-c4cccc(S(C)(=O)=O)c4)nn23)cc1 | 6.54% (active) |
| O=c1[nH]nc(-c2ccc(Cl)cc2)cc1Cc1cccc([N+](=O)[O-])c1 | 102% (inactive) |
| CCC(=O)Nc1ccc(-c2nc(-c3cccc(O)c3)c(-c3ccnc(Br)c3)[nH]2)cc1 | 30.5% (inactive) |
| CCCCN(CC)CCCCCCCCCCN1CCCc2cc(OC)ccc21 | 40.8% (inactive) |
| CCOC(=O)c1c(C)nc2ccccc2c1/C=C/c1cccs1 | -2.39% (active) |
| Clc1ccc(NC(Nc2ccc(Cl)cc2)C(Cl)(Cl)Cl)cc1 | 98.4% (inactive) and 108% (inactive) |
| NC(=O)c1cc(Cl)ccc1NC(=O)c1ccccc1-c1ccccc1 | 25.4% (inactive) |
| O=C1Nc2ccccc2/C1=C\c1ccccc1O | 67.4% (inactive) |
| Cc1oc(-c2ccc(Cl)cc2Cl)cc1C(=O)Nc1nccs1 | 94.4% (inactive) |
| C=CCNC(=S)N/C=C(/C(=O)c1ccccc1)c1ccccc1 | 102% (inactive) |
| COc1cc(-c2ccc3cc(OC)c(OC)c(OC)c3c2)cc(OC)c1OC | 31.6% (inactive) |
| CC(Oc1ccc(Cl)cc1)c1ccccc1 (stereo not given) | 99.9% (inactive) |
| COc1cc2c(c(OC)c1OC)C(=O)CC(c1cccc(C(=O)Nc3ccc(C#N)cc3)c1)O2 (stereo not given) | 58.9% (inactive) |
| O=C(Nc1ccc(-n2cc(-c3ccncc3)c(-c3ccc(Cl)c(O)c3)n2)cc1)Nc1cc(C(F)(F)F)cc(C(F)(F)F)c1 | 13.9% (inactive) |
| O=C(NNc1nc2cc(F)ccc2n2c(CN3CCOCC3)ccc12)c1ccccc1 | -27.9% (active) |
| CC1CCC(C)(C)c2ccccc21 (stereo not given) | 99.6% (inactive) |
| Cc1ccc(-c2cc3c(cc2O)C2CCCCC2(N2CCOCC2)O3)cc1 (stereo not given) | 87.9% (inactive) |

| Compound | growth |
| --- | --- |
| COc1ccc(/C=N/NC2=NC3C(S2)N(C)C(=O)N3C)cc1 (stereo not given) | -8.86% (active) |
| Cc1nn(-c2ccc(Cl)cc2)c(=O)n1CCN1CCOCC1 | 90.3% (inactive) |
| COc1ccc(C/C(C)=C(\c2ccc(Cl)cc2)c2ccc(OCCN3CCCC3)cc2)cc1 | 70% (inactive) |
| COc1ccc(-c2cc(=O)[nH]c3c(OC)c4ccccc4c(OC)c23)cc1 | -0.192% (active) |
| O=c1oc2ccc(I)cc2c(=O)n1-c1ccc(I)cc1F | -2.07% (active) |
| Cn1ccc(Cc2cnc(N)s2)n1 | 103% (inactive) |
| CNC(=S)Sc1ccc([N+](=O)[O-])cc1[N+](=O)[O-] | 35.6% (inactive) |
| CCCCCOC(=O)c1cccc(NC(=O)CN(CC)CC)c1 | 106% (inactive) |
| COc1cc(CNCCCCCCN2C(=O)c3cccc4cccc(c34)C2=O)ccc1O | 47.2% (inactive) |
| O=C1NCCC12CCN(c1c(Cl)cncc1-c1ccc(O)cc1)CC2 | 84.3% (inactive) |
| O=C1CC(c2nc3ccccc3[nH]2)CN1C1CCCCC1 (stereo not given) | 110% (inactive) |
| Nc1c2c(nc3ccc(Br)cc13)CC(c1ccccc1)CC2=O (stereo not given) | -4.68% (active) |
| COc1ccc(-c2nc(C#N)c(NCC(c3ccco3)N3CCCC3)o2)cc1 (stereo not given) | 49.2% (inactive) |
| Cn1cc(-c2csc(-c3cn(C(=O)OC(C)(C)C)c4ccccc34)n2)c2cccnc21 | -8.84% (active) |
| Cc1ccccc1NC(=O)/C=C/c1ccc(OCCOc2ccc3c(C)cc(=O)oc3c2)cc1 | 104% (inactive) |
| O=S(=O)(Nc1ccc(Cl)cc1)c1ccc(-c2cnc(C3CC3)o2)cc1 | -27.7% (active) |
| COC[C@@H](C)n1c(C2CCOCC2)nc2c1C1C=C(OC)C(c3c(C)noc3C)=CC1N=C2 (stereo not given in full) | 32.4% (inactive) |
| CN1CCN(Cc2ccc(NC(=O)c3cncc(C#Cc4ccc(N)nc4)c3)cc2C(F)(F)F)CC1 | -8.99% (active) |
| O=C(c1ccccc1)C(Nc1ccccc1)c1ccccc1 (stereo not given) | 88.7% (inactive) |
| Cc1cc(C)cc(NCCC#N)c1 | 107% (inactive) |
